# Test results published in the supplement of paper PMC4466140.
# Columns and labels:
# Assay in all cases: SPOT peptide array binding signal intensity (averaged, normalized) (arbitrary units (background-subtracted, floor 0; scale differs between SH3 domains)); higher = stronger binding of the SH3 domain to the peptide
# [1] = biological target: AgAbp1
# Procedure, shortened: (§1)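 GST-fused SH3 domains from four yeast species were expressed in E. coli BL21(DE3), purified on glutathione Sepharose and incubated at 10 μg/ml overnight at 4°C in TBS-based blocking buffer on cellulose membranes carrying synthetic 15-mer peptides, with cysteines replaced by serines. Bound protein was detected with anti-GST antibody, an HRP anti-mouse secondary and luminol, then imaged and quantified with Genespotter. Binding signal is the normalized, background-subtracted spot intensity averaged over replicates, in arbitrary units that differ between domains.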
# [2] = biological target: AgBbc1
# Procedure, shortened: as §1
# [3] = biological target: AgBem1-D1
# Procedure, shortened: as §1
# [4] = biological target: AgBzz1-D1
# Procedure, shortened: as §1
# [5] = biological target: AgBzz1-D2
# Procedure, shortened: as §1
# [6] = biological target: AgCyk3
# Procedure, shortened: as §1
# [7] = biological target: AgFus1
# Procedure, shortened: as §1
# [8] = biological target: AgHof1
# Procedure, shortened: as §1
# [9] = biological target: AgHse1
# Procedure, shortened: as §1
# [10] = biological target: AgLsb1
# Procedure, shortened: as §1
# [11] = biological target: AgLsb4
# Procedure, shortened: as §1
# [12] = biological target: AgMyo5
# Procedure, shortened: as §1
# [13] = biological target: AgNbp2
# Procedure, shortened: as §1
# [14] = biological target: AgRvs167
# Procedure, shortened: as §1
# [15] = biological target: AgSho1
# Procedure, shortened: as §1
# [16] = biological target: AgSla1-D1-D2
# Procedure, shortened: as §1
# [17] = biological target: AgSla1-D3
# Procedure, shortened: as §1
# [18] = biological target: CaAbp1-D1
# Procedure, shortened: as §1
# [19] = biological target: CaAbp1-D2
# Procedure, shortened: as §1
# [20] = biological target: CaBbc1
# Procedure, shortened: as §1
# [21] = biological target: CaBem1-D1
# Procedure, shortened: as §1
# [22] = biological target: CaBzz1-D1
# Procedure, shortened: as §1
# [23] = biological target: CaBzz1-D2
# Procedure, shortened: as §1
# [24] = biological target: CaCyk3
# Procedure, shortened: as §1
# [25] = biological target: CaFus1
# Procedure, shortened: as §1
# [26] = biological target: CaHof1
# Procedure, shortened: as §1
# [27] = biological target: CaHse1
# Procedure, shortened: as §1
# [28] = biological target: CaLsb1
# Procedure, shortened: as §1
# [29] = biological target: CaLsb4
# Procedure, shortened: as §1
# [30] = biological target: CaMyo5
# Procedure, shortened: as §1
# [31] = biological target: CaNbp2
# Procedure, shortened: as §1
# [32] = biological target: CaRvs167
# Procedure, shortened: as §1
# [33] = biological target: CaRvs167-3
# Procedure, shortened: as §1
# [34] = biological target: CaSho1
# Procedure, shortened: as §1
# [35] = biological target: CaSla1-D1-D2
# Procedure, shortened: as §1
# [36] = biological target: CaSla1-D3
# Procedure, shortened: as §1
# [37] = biological target: ScAbp1
# Procedure, shortened: as §1
# [38] = biological target: ScBbc1
# Procedure, shortened: as §1
# [39] = biological target: ScBem1-D1
# Procedure, shortened: as §1
# [40] = biological target: ScBzz1-D1
# Procedure, shortened: as §1
# [41] = biological target: ScBzz1-D2
# Procedure, shortened: as §1
# [42] = biological target: ScCyk3
# Procedure, shortened: as §1
# [43] = biological target: ScFus1
# Procedure, shortened: as §1
# [44] = biological target: ScHof1
# Procedure, shortened: as §1
# [45] = biological target: ScHse1
# Procedure, shortened: as §1
# [46] = biological target: ScLsb1
# Procedure, shortened: as §1
# [47] = biological target: ScLsb2
# Procedure, shortened: as §1
# [48] = biological target: ScLsb3
# Procedure, shortened: as §1
# [49] = biological target: ScLsb4
# Procedure, shortened: as §1
# [50] = biological target: ScMyo3
# Procedure, shortened: as §1
# [51] = biological target: ScMyo5
# Procedure, shortened: as §1
# [52] = biological target: ScNbp2
# Procedure, shortened: as §1
# [53] = biological target: ScPex13
# Procedure, shortened: as §1
# [54] = biological target: ScRvs167
# Procedure, shortened: as §1
# [55] = biological target: ScSho1
# Procedure, shortened: as §1
# [56] = biological target: ScSla1-D1-D2
# Procedure, shortened: as §1
# [57] = biological target: ScSla1-D3
# Procedure, shortened: as §1
# [58] = biological target: SpAbp1-D1
# Procedure, shortened: as §1
# [59] = biological target: SpBbc1
# Procedure, shortened: as §1
# [60] = biological target: SpBzz1-D1
# Procedure, shortened: as §1
# [61] = biological target: SpBzz1-D2
# Procedure, shortened: as §1
# [62] = biological target: SpCyk3
# Procedure, shortened: as §1
# [63] = biological target: SpHof1
# Procedure, shortened: as §1
# [64] = biological target: SpHof1-2
# Procedure, shortened: as §1
# [65] = biological target: SpHof1-3
# Procedure, shortened: as §1
# [66] = biological target: SpHse1
# Procedure, shortened: as §1
# [67] = biological target: SpLsb1
# Procedure, shortened: as §1
# [68] = biological target: SpLsb4
# Procedure, shortened: as §1
# [69] = biological target: SpMyo1
# Procedure, shortened: as §1
# [70] = biological target: SpNbp2
# Procedure, shortened: as §1
# [71] = biological target: SpPex13
# Procedure, shortened: as §1
# [72] = biological target: SpRvs167
# Procedure, shortened: as §1
# [73] = biological target: SpSla1-D1-D2
# Procedure, shortened: as §1
# [74] = biological target: SpSla1-D3
# Procedure, shortened: as §1
binder,measurement,setting,value
EQEEIAPSLPSRNSI,SPOT peptide array binding signal intensity,[1],6
same,SPOT peptide array binding signal intensity,[2],≤ 0
same,SPOT peptide array binding signal intensity,[3],≤ 0
same,SPOT peptide array binding signal intensity,[4],10.5
same,SPOT peptide array binding signal intensity,[5],1
same,SPOT peptide array binding signal intensity,[6],≤ 0
same,SPOT peptide array binding signal intensity,[7],≤ 0
same,SPOT peptide array binding signal intensity,[8],4.25
same,SPOT peptide array binding signal intensity,[9],≤ 0
same,SPOT peptide array binding signal intensity,[10],17.5
same,SPOT peptide array binding signal intensity,[11],1050
same,SPOT peptide array binding signal intensity,[12],≤ 0
same,SPOT peptide array binding signal intensity,[13],10
same,SPOT peptide array binding signal intensity,[14],3
same,SPOT peptide array binding signal intensity,[15],≤ 0
same,SPOT peptide array binding signal intensity,[16],≤ 0
same,SPOT peptide array binding signal intensity,[17],≤ 0
same,SPOT peptide array binding signal intensity,[18],≤ 0
same,SPOT peptide array binding signal intensity,[19],7.5
same,SPOT peptide array binding signal intensity,[20],5.5
same,SPOT peptide array binding signal intensity,[21],2
same,SPOT peptide array binding signal intensity,[22],≤ 0
same,SPOT peptide array binding signal intensity,[23],≤ 0
same,SPOT peptide array binding signal intensity,[24],1
same,SPOT peptide array binding signal intensity,[25],22
same,SPOT peptide array binding signal intensity,[26],1
same,SPOT peptide array binding signal intensity,[27],4
same,SPOT peptide array binding signal intensity,[28],0.5
same,SPOT peptide array binding signal intensity,[29],5990
same,SPOT peptide array binding signal intensity,[30],≤ 0
same,SPOT peptide array binding signal intensity,[31],≤ 0
same,SPOT peptide array binding signal intensity,[32],43.8
same,SPOT peptide array binding signal intensity,[33],1
same,SPOT peptide array binding signal intensity,[34],≤ 0
same,SPOT peptide array binding signal intensity,[35],≤ 0
same,SPOT peptide array binding signal intensity,[36],≤ 0
same,SPOT peptide array binding signal intensity,[37],14.5
same,SPOT peptide array binding signal intensity,[38],≤ 0
same,SPOT peptide array binding signal intensity,[39],≤ 0
same,SPOT peptide array binding signal intensity,[40],7
same,SPOT peptide array binding signal intensity,[41],1
same,SPOT peptide array binding signal intensity,[42],1
same,SPOT peptide array binding signal intensity,[43],1
same,SPOT peptide array binding signal intensity,[44],1.5
same,SPOT peptide array binding signal intensity,[45],7
same,SPOT peptide array binding signal intensity,[46],127
same,SPOT peptide array binding signal intensity,[47],8
same,SPOT peptide array binding signal intensity,[48],4150
same,SPOT peptide array binding signal intensity,[49],2440
same,SPOT peptide array binding signal intensity,[50],≤ 0
same,SPOT peptide array binding signal intensity,[51],≤ 0
same,SPOT peptide array binding signal intensity,[52],2.5
same,SPOT peptide array binding signal intensity,[53],646
same,SPOT peptide array binding signal intensity,[54],244
same,SPOT peptide array binding signal intensity,[55],≤ 0
same,SPOT peptide array binding signal intensity,[56],1
same,SPOT peptide array binding signal intensity,[57],1
same,SPOT peptide array binding signal intensity,[58],1
same,SPOT peptide array binding signal intensity,[59],2
same,SPOT peptide array binding signal intensity,[60],≤ 0
same,SPOT peptide array binding signal intensity,[61],1
same,SPOT peptide array binding signal intensity,[62],≤ 0
same,SPOT peptide array binding signal intensity,[63],1
same,SPOT peptide array binding signal intensity,[64],≤ 0
same,SPOT peptide array binding signal intensity,[65],0.75
same,SPOT peptide array binding signal intensity,[66],≤ 0
same,SPOT peptide array binding signal intensity,[67],13
same,SPOT peptide array binding signal intensity,[68],4140
same,SPOT peptide array binding signal intensity,[69],≤ 0
same,SPOT peptide array binding signal intensity,[70],5.5
same,SPOT peptide array binding signal intensity,[71],≤ 0
same,SPOT peptide array binding signal intensity,[72],450
same,SPOT peptide array binding signal intensity,[73],2
same,SPOT peptide array binding signal intensity,[74],1
